The source of these data is PubChem BioAssay (NCI).

Where “and” joins values, the source holds several entries; their conditions need not be identical. Equal values may be shown once. The panel holds about 83,000 compounds, 20% with a hit somewhere; the sample as a whole holds those more often.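 Cells were grown in 96-well plates and exposed to the test compound at a single concentration for 48 hours; results are reported as percent growth, with values below 10 considered active.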 Calls of active or inactive are those of the source.

This assay concerns MDA-MB-468 breast. Briefly: NCI-60 one-dose screen, 48 h (100 = growth as untreated, 0 = no growth, -100 = all killed). The note with it: 10 µM unless noted.
`O=C(O)CNC1=C(Cl)C(=O)c2ccccc2C1=O`: the growth was 109% (inactive).

Regarding `CCc1ccc(CNCC(O)c2ccccc2)cc1` (stereo not given), the growth is -1.1% (active).

With `COc1ccc2c(c1)/C(=C\c1sc(=S)[nH]c1O)C(C(=O)O)=N2`, the growth was 98.2% (inactive).

Regarding `COc1ccc(-c2no[n+]([O-])c2Nc2ccccc2Br)cc1`, the growth was 93.3% (inactive).

As for `O=C1/C(=C/c2cc(F)cc(F)c2)Cc2cc(F)cc(F)c21`, the growth is 74.1% (inactive).

Consider `CC(=O)Nc1ccc(/C=N/N2CCCCCC2)cc1`, for which the growth is 98.6% (inactive).

Take `CCCCCCCCCCCCSC(=NC)NC`: the growth was -9.65% (active) and 32.3% (inactive).

`O=C(Nc1cccc(-n2cc(-c3ccncc3)c(-c3ccc(O)c(Cl)c3)n2)c1)c1ccc(N2CCOCC2)c(C(F)(F)F)c1`: the growth is 65.9% (inactive).

For `Nc1c(Cl)cc2c(c1Br)C(=O)c1ccccc1C2=O`, the growth was 85.4% (inactive).

With `CN(C=O)c1ccccc1`, the growth is 87.3% (inactive).

As to `Cc1c(CC(=S)N2CCOCC2)nnn1-c1cccc(C(F)(F)F)c1`, the growth was 117% (inactive).

With `CCCCCCCCCCCCCCCCOc1ccccc1NC(=O)CC(C)=O`, the growth is 111% (inactive).

In the case of `Cn1cnc([N+](=O)[O-])c1S(=O)(=O)Oc1ccc(Cl)cc1`, the growth is 29.8% (inactive).

Consider `IP(CCCSc1n(Cc2ccc3ccccc3c2)c(-c2ccccc2)c(-c2ccccc2)[n+]1Cc1ccc2ccccc2c1)(c1ccccc1)(c1ccccc1)c1ccccc1`, for which the growth is -21.5% (active).

As to `N=C(N)c1nn(C2OC(CO)C(O)C2O)c2nc[nH]c(=O)c12` (stereo not given), the growth is -59% (active).

Turning to `Cc1nn(-c2ccc(Br)cc2)c2nc3[nH]c(=O)[nH]c(=O)c3nc12`, the growth was 116% (inactive).

Turning to `CC(C)NS(=O)(=O)/N=C1\NC(=O)NC1=C(Cl)Cl`, the growth is 60.6% (inactive).

In the case of `N#C/C(=C\c1ccc(Br)cc1)n1nnc2c(F)cccc21`, the growth is -10.8% (active).

`COc1ccc2c(c1)c(-c1nc(-c3cn(C)c4ccncc34)cs1)cn2C`: the growth was -28.4% (active).

As to `COc1ccc(Br)cc1NC(=O)Nc1cccc2c1ccn2Cc1ccnc(N)c1`, the growth was -14.4% (active).

As to `CCc1c(C(=O)N[C@@H](C(=O)OCc2ccccc2)C(C)O)[nH]c2ccc(Cl)cc12` (stereo not given in full), the growth is 79.1% (inactive).

With `COc1c(Br)cc(C(c2cc(Br)c(OC)c(Br)c2)c2ccccc2C(=O)O)cc1Br`, the growth was 100% (inactive).

For the molecule `CC(=O)Nc1cc(C)ccc1C`, the growth was 76% (inactive).

For `CN(C)CCCN=c1cc2c(=O)n(CCCN(C)C)c(=O)c3c(NCCCN(C)C)cc4c(O)n(CCCN(C)C)c(=O)c1c4c3-2`, the growth is -53.2% (active).

As to `Cc1ccc(N2C(=O)CCC2=O)cc1`, the growth is 103% (inactive).

For `FC(F)(F)c1ccccc1-c1cn2c(ccc3ccccc32)n1`, the growth was 105% (inactive).

`O=C1/C(=C/c2ccccn2)NC(=S)N1c1ccccc1Cl`: the growth is 36% (inactive).

Consider `O=C(Cn1c(-c2ccc([N+](=O)[O-])cc2)nc2ccccc21)NNC(=O)c1cccnc1`, for which the growth is -12.6% (active).

`CCN1CCN(c2cc(C(=O)Nc3cccc(Nc4ccc5c(OC)cccc5n4)c3)cc(C(F)(F)F)c2)CC1`: the growth was 23.8% (inactive).

On to `O=C1C[C@@H](c2ccccc2)Oc2c(Cc3ccccc3O)c(O)c(Cc3cc(Cc4cc(Cc5ccccc5O)ccc4O)ccc3O)c(O)c21`, for which the growth was 101% (inactive).

Regarding `CC(O)CN(CC(C)O)c1ccc2c(c1)Cc1cc([N+](=O)[O-])ccc1-2` (stereo not given), the growth is 100% (inactive).

`Cc1cc2cc3cc(C)c(N(C)C)cc3[n+](C)c2cc1N(C)C`: the growth is 27.1% (inactive).

Take `CCCCCCCOc1cccc(/C=C2/C(=O)N=C3SCCCN32)c1`: the growth was 56.8% (inactive).

In the case of `O=C(CCc1nnc(SCc2ccccc2)s1)c1nc2ccccc2[nH]1`, the growth is 103% (inactive).

As to `O=C1c2cc3c(cc2-c2c1c1ccc(Cl)cc1c(=O)n2CCCn1ccnc1)OCO3`, the growth is -47.9% (active).

Regarding `CC(=O)Oc1cc2ccccc2cc1C(C)C`, the growth was 98.8% (inactive).

Regarding `NC(=O)[C@@H]1Cc2ccccc2CN1C(=O)c1ccc2c(c1)Cc1ccccc1-2`, the growth was 71.4% (inactive).

Turning to `CC(=O)Nc1ncc(S(=O)(=O)c2ccc([N+](=O)[O-])cc2)s1`, the growth is 107% (inactive).

`COc1ccc(-c2nc(N/N=C/c3c[nH]c4ccccc34)nc(N3CCOCC3)c2C#N)cc1`: the growth was 97.8% (inactive).

`CC1=CCC(OC(=O)C(C)(O)CCC(O)(C(=O)OC2(C)C=CC(O)(C(C)C)CC2)C(C)C)(C(C)C)CC1` (stereo not given): the growth was 107% (inactive).
